Screens from PubChem.
IL1B secr inh = inhibitors of inflammasome signaling (IL-1 beta secretion) | THP-1 LPS/ATP IL-1B secretion, AlphaLISA, 16 h; stronger effect = lower value | activity change, % at 57.5 µM | actives 4.7% (n = 360,000); in the data active = activity change below about -50%; inconclusive = mostly about -30% to -49%; also: % is scaled to controls: 0 for no effect and ±100 for the full control effect
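Secreted IL-1B measured by AlphaLISA bead assay after 16 h compound exposure of THP-1 cells; compounds (final up to 57.5 uM) added 1 h before LPS (250 ng/mL) and ATP (1.25 mM) stimulation; lower signal means less secretion.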
ASM inhibitor = blocks human secretory acid sphingomyelinase. placental ASM, HMU-PC fluorogenic substrate, 60 min. Potency, µM (titrated, usually from 57.5 µM), for inactives: at the top dose activity change, negative = inhibition, usual class: inhibitors. actives 0.006% (n = 340,000). P17405; also: potency is read from the fitted curve at half-maximal effect
Target sequence (P17405 47-631 limits assumed): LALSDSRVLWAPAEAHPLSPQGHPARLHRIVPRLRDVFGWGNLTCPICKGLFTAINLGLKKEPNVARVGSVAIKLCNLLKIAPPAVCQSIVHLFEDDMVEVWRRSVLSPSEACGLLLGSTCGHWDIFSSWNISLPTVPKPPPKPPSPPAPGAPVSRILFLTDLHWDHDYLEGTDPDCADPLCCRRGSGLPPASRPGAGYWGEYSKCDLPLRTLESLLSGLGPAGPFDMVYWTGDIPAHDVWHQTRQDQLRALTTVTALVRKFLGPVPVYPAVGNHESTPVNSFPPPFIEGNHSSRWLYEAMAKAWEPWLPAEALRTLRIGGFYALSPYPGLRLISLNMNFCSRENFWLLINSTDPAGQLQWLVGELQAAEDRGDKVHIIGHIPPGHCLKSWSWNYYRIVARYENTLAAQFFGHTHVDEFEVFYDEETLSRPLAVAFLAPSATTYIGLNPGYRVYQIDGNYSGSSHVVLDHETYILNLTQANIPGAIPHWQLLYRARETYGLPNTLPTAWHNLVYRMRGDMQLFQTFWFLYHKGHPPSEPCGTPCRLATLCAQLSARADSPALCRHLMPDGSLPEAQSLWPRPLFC
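Human placenta-derived ASM enzyme was preincubated with compound for 10 minutes at room temperature, then given fluorogenic substrate HMU-PC0 (9 uM final) for 60 minutes at 37 °C; a pH 10 stop preceded fluorescence reading at Ex 386/Em 447 nm.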
TGFb SMAD3 inh = blocks TGF-b signaling. AID 588855. HepG2 CAGA-GFP TGF-b/SMAD3 reporter, GFP fluorescence, 18 h; TGF-beta stimulated, 500 pg/mL final. actives 1.2% (n = 410,000). Potency, µM (top dose mostly 46.1 µM), for inactives: at the top dose activity, negative = inhibition, actives largely listed as inhibitors; also: potency is read from the fitted curve at half-maximal effect; % is scaled to controls: 0 for no effect and ±100 for the full control effect; nearly all actives have a fitted effect of over 65% in size
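Read-out: total well GFP (ex488/em500-530) summed from mean per-cell fluorescence. Cells: HEPG2 CAGA-GFP, 1% FBS DMEM, 18 h at 37 degrees C with 500 pg/mL final TGF-beta. Unstimulated wells served as the full-inhibition control; stimulated DMSO wells = 0%.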
DT40 TDP1 no CPT = qHTS for Inhibitors of human tyrosyl-DNA phosphodiesterase 1 (TDP1): qHTS in cells in absence of CPT | AID 686978, 2013 | Potency, µM (titrated, usually from 46.2 µM), for inactives: at the highest dose activity change, negative = growth inhibition, actives largely listed as inhibitors | actives 15% (n = 420,000) | DT40 Tdp1-/- hTDP1 cells, no CPT, ATP luminescence, 48 h; also: potency is read from the fitted curve at half-maximal effect; % is scaled to controls: 0 for no effect and ±100 for the full control effect; nearly all actives have a fitted effect of over 55% in size
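Luminescent ATP content (CellTiter-Glo) served as the growth readout. Knockout chicken DT40 cells expressing human TDP1 were exposed to compounds without camptothecin for a minimum 48 hr at 37 °C.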
HepG2 tox = HepG2 cytotoxicity, counter-screen for TGF-b inhibitors | HepG2 CAGA-GFP viability, ATP luminescence, 18 h | Potency, µM (titrated, usually from 46.1 µM), inactives show at the top dose activity change, negative = cytotoxicity, usual class: cytotoxic | actives 0.76% (n = 410,000); also: potency is read from the fitted curve at half-maximal effect
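CellTiter-Glo luminescence gave cytotoxicity after 18 hours at 37 degrees C. The cells were HepG2 CAGA-GFP in 1% FBS DMEM, stimulated with 500 pg/mL TGF-beta after compound addition. %Activity was normalised to no-cell wells (complete cell-killing) and DMSO (no toxicity), and curves were fitted and classified.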
DT40 TDP1 CPT = growth inhibition of DT40 Tdp1-/-;hTDP1 cells with camptothecin (screen for TDP1 inhibitors). Potency, µM (highest dose often 46.2 µM), inactives show at the highest dose activity change, negative = growth inhibition, usual class: inhibitors. actives 12% (n = 420,000). chicken DT40 Tdp1-/-;hTDP1 cells + 20 nM CPT, ATP luminescence, 48 h. AID 686979; also: potency is read from the fitted curve at half-maximal effect; % is scaled to controls: 0 for no effect and ±100 for the full control effect; nearly all actives have a fitted effect of over 55% in size
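Cell growth measured by CellTiter-Glo luminescence after a minimum 48 h, 37 C compound exposure with 20 nM CPT in Tdp1-knockout DT40 cells stably expressing hTDP1, seeded 400/well; qHTS titration format.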
Active calls of the source: *; i = inactive; ? = inconclusive; nt = no result shown; [ ] = remark or other dose. Only some compounds are listed: those with a hit (about 19% of all), similar ones and a draw of the others. Unless noted, calls follow the shape of the dose curve; as a rule, active = well fitted curve in the direction sought with a large enough effect; inconclusive = small, poorly fitted or top-dose-only effect, or another doubt; inactive = no such curve, though single readings can be large; an effect the other way counts as inactive or inconclusive.

SMILES | IL1B secr inh | ASM inhibitor | TGFb SMAD3 inh | DT40 TDP1 no CPT | HepG2 tox | DT40 TDP1 CPT
Cc1ccccc1OCCN(C#N)c1nc(N(C)C)nc(N(C)C)n1 | -19.5 | -1.5% | -5.7% | 16.4µM* | -49.3% | ?
CCN(CC)c1ccc(/C=C/c2ccccn2)cc1 | nt | nt | 121.0% | 0.282µM* | 0.8% | 0.178µM*
COc1cc(OC)cc(C(=O)N2CCCC(n3cc(C(=O)NCC(C)C)nn3)C2)c1 (stereo not given) | nt | nt | nt | -7.4% | nt | 15.6%[9.04 µM]
CN(C)c1ccc(C(C(=O)NCC2CCCO2)N(Cc2ccccc2)C(=O)c2snc(C(N)=O)c2N)cc1 (stereo not given) | -11.1 | -0.5% | ? | 18.4µM* | -17.6% | 10.3µM*
CCOc1ccccc1NC(=O)C(OC(=O)c1ccc(N(C)C)cc1)c1ccccc1 (stereo not given) | 17.1 | -1.3% | 0.2% | ? | -11.8% | 0.581µM*
CC(C)OCCCNc1nc(-c2ccccc2)nc2ccccc12 | 0.5 | -2.4% | ? | 14.6µM* | -44.8% | ?
CC(=O)NCCC(=O)Nc1cc(S(=O)(=O)Nc2ccc(Cl)cc2)ccc1N1CCCC1 | -1.9 | 1.0% | -19.7% | ? | -2.1% | ?
CN(C)c1ccc(/C=C/c2ccccn2)cc1 | nt | nt | 20.4% | 4.47µM* | -11.6% | 1.41µM*
CCN(CC(=O)NCc1cccs1)C(=O)/C=C/c1cc(Br)ccc1OC(F)F | -3.0 | -2.1% | -2.0% | ? | -15.7% | ?
COc1cccc(C(N)c2nc(-c3cc(F)cc(F)c3)cs2)c1 (stereo not given) | 36.9 | nt | 21.3% | ? | -5.4% | ?
COc1ccccc1NC(=O)N1CCN(c2ccnc3cc(Cl)ccc23)CC1 | -74.5* | -2.9% | 0.0% | 16.4µM* | -37.6% | ?
CN(CC(=O)Nc1ccccc1C(F)(F)F)C(=O)C1CCN(C(=O)c2ccc(Cl)cc2)CC1 | -8.4 | 6.4% | -17.3% | ? | -1.9% | -8.9%
O=c1[nH]nc(-c2ccc(F)cc2)cc1-c1ccccc1 | -72.2* | -1.4% | -2.1% | -29.3% | 4.2% | ?
CCOc1ccc(NC(=O)Cn2nnc(-c3ccccc3F)n2)cc1 | 26.8 | 0.2% | -8.0% | ? | -11.1% | 20.6µM*
CCc1cc2c(=O)n(Cc3ccco3)c(SCC(=O)N3CCCc4ccccc43)nc2s1 | -27.5 | -7.2% | -6.9% | ? | -15.9% | 25.9µM*
COc1ccc(-c2cnc(C(O)c3ccc(-c4ccccc4)cc3)[nH]2)cc1 (stereo not given) | -5.5 | nt | ? | ? | -30.8% | ?
Cn1nc(-c2ccccc2)c(CN2CCN(c3ncccn3)CC2)c1Cl | -13.2 | -1.5% | -5.4% | ? | -13.8% | ?
O=C(N/N=C/c1ccccc1O)C1SCCCS1 | 225.7 | 128.4% | ? | 6.51µM* | -40.8% | 11.6µM*
O=C(NNC(=O)c1cc2ccccc2cc1O)c1cccs1 | 175.9 | 16.4% | -8.6% | ? | -23.0% | 23.1µM*
CN(C)CCN(C(=O)/C=C/c1cccs1)c1nc2ccc(Br)cc2s1 | 23.1 | -18.9% | -12.4% | ? | -36.2% | ?
CCC(C)C(NC(=O)c1ccccc1NC(=O)c1ccco1)C(=O)NNC(=O)c1ccncc1 (stereo not given) | 27.9 | -2.7% | 23.9% | -9.4% | 3.4% | 6.3%
CCCC(=O)N(c1ccc2oc(C)c(C(C)=O)c2c1)S(=O)(=O)c1ccc(C)c([N+](=O)[O-])c1 | 9.4 | -2.4% | 1.3% | 16.4µM* | 5.9% | 18.4µM*
CCC1(c2ccccc2)ON(c2c(Br)cccc2Br)C1=O (stereo not given) | -96.6* | -2.4% | ? | 16.4µM* | -101.6% | 18.4µM*
COc1cc2c(cc1OC)C(C)N(CCc1ccc(Cl)cc1)CC2 (stereo not given) | -58.8* | 9.0% | ? | ? | -21.7% | ?
CCN(CC)c1ccc(NC(=O)CN2C(=O)CSc3ncccc32)c(C)c1 | 10.8 | -2.9% | ? | 7.31µM* | -7.8% | 5.17µM*
SMILES | IL1B secr inh | ASM inhibitor | TGFb SMAD3 inh | DT40 TDP1 no CPT | HepG2 tox | DT40 TDP1 CPT
CCCNc1nc2c(c(=O)[nH]c(=O)n2C)n1CCOc1ccccc1 | 48.6 | -0.1% | 6.0% | -29.9% | -11.7% | ?
Cc1sc2ncnc(N3CCC(C(=O)NCC(=O)Nc4ccc(F)c(F)c4)CC3)c2c1C | -78.9* | -10.5% | ? | ? | -27.9% | ?
COC(=O)[C@H](Cc1ccccc1)NC(=O)C1CCN(C(=O)[C@H](C)NS(=O)(=O)c2ccc(C)cc2)CC1 | -50.0* | 0.6% | 6.0% | 7.4% | -0.9% | -8.0%
CCN1C(=O)c2ccccc2Sc2ccc(C(=O)NCCCN3CCOCC3)cc21 | 0.0 | 1.6% | -4.2% | -23.3% | 2.2% | 0.7%
Cn1nc(-c2ccc(OCC(=O)NCC3CCCO3)cc2)c2ccccc2c1=O (stereo not given) | 42.2 | 1.8% | -22.0% | 11.6µM* | -17.0% | 18.4µM*
CC1=C(C(=O)Nc2ccccc2C)C(c2cccs2)n2nc(SCc3ccccc3)nc2N1 (stereo not given) | nt | nt | ? | 20.6µM* | -22.7% | 20.6µM*
CC1CCC(C(C)C)C(OC(=O)COC(=O)c2cc(O)ccc2N)C1 (stereo not given) | -80.4* | i | ? | ? | -100.3% | ?
COc1ccc(NC(=O)CSc2nc3nc(C)c(Cc4ccccc4Cl)c(C)n3n2)cc1OC | nt | nt | -3.3% | ? | 5.2% | ?
Cc1nc(C)c(C(=O)N2CCCC(C(=O)c3ccc4ccccc4c3)C2)s1 (stereo not given) | -1.4 | -3.2% | -22.3% | 32.6µM* | -17.5% | ?
Cc1ccc(Nc2cc(C)c(O)c(C)c2)cc1 | ? | -6.7% | 0.0% | 5.17µM* | 3.3% | 5.17µM*
CC(=O)N(Cc1cccnc1)c1nc2c(C)c(C)ccc2s1 | nt | nt | -0.5% | ? | -27.9% | ?
Cc1ccc(C)c(N2N=C(C(=O)OCc3nnc(-c4cccs4)o3)CCC2=O)c1 | 9.9 | -0.8% | 2.1% | -0.4% | -0.5% | -0.4%
Cn1c(=O)[nH]c(=O)c2c1nc(NCCN)n2CCOc1ccccc1 | 26.9 | -1.5% | -0.7% | 13µM* | -4.4% | ?
COC(=O)C1=C(C#N)NC(C)=C(C(=O)OC(C)C)C1c1cccc([N+](=O)[O-])c1 (stereo not given) | nt | nt | nt | 18.8µM* | nt | 29.9µM*
